Shown are actives, neighbours in structure and some others; about 0.4% of the full set was active somewhere.
FMDV antiviral – Primary qHTS Assay for Foot and Mouth Disease Virus Antivirals against NCGC Sytravon and CBC Compound Libraries: Firefly Luciferase Signal. FMDV antiviral cell assay, firefly luciferase signal. 120,000 compounds, 0.23% hits. Potency, µM (series often up to 57.5 µM), for inactives: at the highest dose activity change, negative = inhibition, actives largely listed as inhibitors; also: nearly all actives have a fitted effect of over 60% in size
FMDV RLuc – Primary qHTS Assay for Foot and Mouth Disease Virus Antivirals against NCGC Sytravon and CBC Compound Libraries: Renilla Luciferase Signal; FMDV replicon cells, Renilla luciferase signal; Potency, µM (highest dose often 57.5 µM), for the others: top-dose activity change, negative = inhibition, actives largely listed as inhibitors; 120,000 compounds, 0.32% hits; AID 1745857, 2022; also: nearly all actives have a fitted effect of over 55% in size
* marks the source's active call; other numbers are inactive results; u = inconclusive; [ ] = remark or other dose. Calls follow the shape of the full dose curve. % is scaled to controls: 0 for no effect and ±100 for the full control effect; potency is read from the fitted curve at half-maximal effect.

SMILES	FMDV antiviral	FMDV RLuc
COc1ccc(-c2nc(Cc3ccccc3Cl)no2)cc1OC	59%	70%
COc1cc(OC)cc(-c2cc3nc(C)c(CCC(=O)NCc4ccccc4)c(C)n3n2)c1	u	-12%
CC(N(C)C(=O)Cc1cccc(F)c1)C(C)(C)C (stereo unspecified)	7%	-7%
Cc1cc(N2CCCC2)nc(Nc2ccc(NC(=O)c3c(F)cccc3F)cc2)n1	24%	5%
COc1ccc(-c2nc(SCc3cc(=O)c4cccc(Cl)c4[nH]3)n[nH]2)cc1	u	11µM*
CC(NC(=O)C1CCN(C(=O)c2cccc3ccccc23)CC1)c1ccc(F)cc1 (stereo unspecified)	-10%	66%
Cc1nc2cc(-c3ccccc3)nn2c(C)c1CCC(=O)NCCc1ccccc1	u	6%
CCc1c(C)sc(NC(=O)c2c(F)c(F)c(F)c(F)c2F)c1C#N	-7%	-8%
COc1ccc2c(=O)c(-c3ccc(OC)c(OC)c3)c(C(F)(F)F)oc2c1	24%	-7%
CC(/C=C/N(C)C)=C\C=[N+](C)C	8.9µM*	4µM*
O=C(NCc1cccs1)c1nn(-c2ccccc2Cl)nc1CO	u	21%
Cc1nc2c(ccc3ccccc32)c(C)c1C	76%	12%
COCCOc1ccc(C(=O)/C=C/c2cc(OC)c(OC)c(OC)c2)cc1	u	28µM*
Cc1cc2ccccc2n1-c1ccc(C(=O)N2CCC(C(=O)NCc3ccccc3Cl)CC2)s1	24%	4%
Cc1cc2oc(C(=O)NCC(c3ccco3)N3CCOCC3)cc(=O)c2cc1Cl (stereo unspecified)	11%	19%
Brc1ccccc1-c1nnc(CN2CCCCC2)o1	137%	4%
O=C(NC1CCCCCCC1)c1cc(Sc2cccc(Cl)c2)nc2ccccc12	12%	134%
COc1ccc(NC(=O)CCc2c(C)c3ccc(OC)cc3oc2=O)cc1	-3%	3%
CN(C(=O)CSc1nc2ccc(NC(=O)COc3ccc(Cl)cc3)cc2s1)c1ccccc1	-19%	-13%
COC(=O)c1ccc(NS(=O)(=O)c2ccc(-n3cccn3)cc2)cc1	5%	46%
CC(C)NS(=O)(=O)c1ccc(Cl)c(C(=O)NCc2ccc(-c3nc4ccccc4s3)o2)c1	u	14µM*
Cc1cccc(C)c1Nc1ncnc2sccc12	9%	-5%[1.06 µM]
N#Cc1c(NC(=O)c2ccnn2C(F)F)sc2c1CCC2	u	3.2µM*
CC(=O)c1ccc(NC(=O)CSc2nc(C)c(C)o2)cc1	170%	39%
CCc1ccc(Nc2c3c(nc4ccccc24)CCC3)cc1	25µM*	u
SMILES	FMDV antiviral	FMDV RLuc
COc1ccc(NC(=O)CCCS(=O)(=O)c2nc(-c3ccc(OC)c(OC)c3)cc(C(F)(F)F)n2)cc1OC	28µM*	-7%
COc1ccc(NC(=O)c2ccc3c(c2)NC(=O)CS3)cn1	68%	0%
CCCC(=O)Nc1nnc(SCc2cc(=O)c3ccc(C)cc3[nH]2)s1	2.5µM*	2µM*
CCCCC(CC)CN=C(N)NC(N)=NCCCCCCN=C(N)NC(N)=NCC(CC)CCCC (stereo unspecified)	u	28µM*
COc1ccc(N2CCN(C(=O)CCc3c(C)nc4cc(-c5cccc(F)c5)nn4c3C)CC2)cc1	25µM*	-4%
Cc1ccc(CN2CCCC2)cc1	22%	6%
COc1cc(NC(=O)CSc2ncc(-c3ccc(F)cc3)o2)cc(OC)c1	12%	-1%
CN(CC(=O)Nc1ccc(OC(F)(F)F)cc1)S(=O)(=O)c1ccc2c(c1)CCC(=O)N2	22µM*	u
O=C(COC(=O)c1ccccc1-c1ccc(C(F)(F)F)cc1)c1cccc([N+](=O)[O-])c1	10µM*	8.9µM*
Cc1ccc(S(=O)(=O)Nc2nc3ccc(C)cc3nc2Nc2ccc3c(c2)OCO3)cc1	14%	-5%
Clc1ccc(Cl)c(-c2ccc(CNCC3CCNCC3)o2)c1	32µM*	28µM*
COc1cc(CN2CCC(C(O)(c3ccccc3)c3ccccc3)CC2)ccc1OCc1ccccc1	u	35µM*
CC(OC(=O)c1cc2ccccc2[nH]1)C(=O)N(C(C)C)C(C)C (stereo unspecified)	5%	-2%
Brc1ccc2[nH]c3c(c2c1)CCCCC3	0%	-29%
COc1ccc(NC(=O)COc2ccccc2C)c2cccnc12	u	14µM*
CCc1ccc(NC(=O)CSc2nc3cc([N+](=O)[O-])ccc3o2)cc1	52%	60%
O=[N+]([O-])c1ccc(/C=N/NC(=S)Nc2ccccc2)cc1	0%	25%
COc1ccc(-c2onc(C)c2C)cc1S(=O)(=O)N(C)Cc1ccco1	32µM*	u
COC(=O)c1ccc(NC(=O)CCc2c(C)nc3cc(-c4cccc(F)c4)nn3c2C)cc1	u	-7%
Cc1cccc(-n2nnnc2C2(N3CCCC3)CCCC2)c1	-4%	16%
N#Cc1cccc(NC(=O)c2nn(-c3ccccc3)c(=O)c3ccccc23)c1	0%	3%
CCN1CCN(c2cc(-c3ccc(F)cc3)c3c(n2)CCCCCC3)CC1	u	11µM*
CCc1ccc2oc(C(=O)N(Cc3ccc(C)cc3)C3CCS(=O)(=O)C3)cc(=O)c2c1 (stereo unspecified)	-8%	14%
COc1ccc(CNC(=O)c2nccnc2N)cc1OC	6%	9%
COc1ccc(NC(=O)CSC2=NC3(CCCCC3)Nc3ccccc32)cc1Cl	9%	-10%
SMILES	FMDV antiviral	FMDV RLuc
N#C/C(=C\c1ccc(OCc2ccc(C#N)cc2)cc1)c1nc2ccccc2[nH]1	-10%	4µM*
COc1cc(CNC(=O)c2ccc3nc(Cc4ccccc4)oc3c2)cc(OC)c1OC	14µM*	u
CCOc1ccc(C(=O)Nc2ccc3nc(SCC(=O)N(C)c4ccccc4)sc3c2)cc1	7.9µM*	u
COc1ccc(N2CCN(C(=O)CCc3c(C)nc4cc(-c5ccc(OC)cc5OC)nn4c3C)CC2)cc1	-20%	-15%
O=C(NCc1ccncc1)c1ccc(C2CCCCC2)cc1	u	3.5µM*
O=C(c1cnccn1)N(Cc1ccccc1)c1ccccc1	46%	26%
Cc1ccc(Cl)cc1-n1nnc(-c2nsc(NC(=O)c3ccccc3Cl)n2)c1C	111%	-15%
Cn1cc(C(C(=O)O)N2CCN(C=O)CC2)c2ccc(C(=O)O)cc21 (stereo unspecified)	-16%	11%
COc1cc(CNC(=O)c2nccnc2N)ccc1OCc1ccncc1	22µM*	10µM*
Cc1cc(C)nc(NS(=O)(=O)c2ccc(NC(=O)c3nc(SC(C)C)ncc3Cl)cc2)n1	-9%	11µM*
O=C(Nc1cccc2cccnc12)c1ccc(F)cc1	90%	-11%
CCOCc1ccc(CNC(=O)c2nccnc2N)cc1	u	25µM*
Cc1cc(C(=O)Nc2c(C)nn(Cc3ccc(F)cc3)c2C)no1	1%	4%
N#Cc1ccc(C(=O)N2CCC(C(=O)N3CCc4ccccc4C3)CC2)cc1	11%	-4%
CCc1nc(N2CCN(C(=S)Nc3ccccc3)CC2)c(C#N)c2c1CSC(C)(C)C2	-15%	-13%
CCC(CC)NC(=O)COC(=O)c1cc(C)ccc1C	3%	-7%

Compound activity as filed in PubChem BioAssay.
